# Compound activity as filed in PubChem.
# DT40 TDP1 no CPT – qHTS for Inhibitors of human tyrosyl-DNA phosphodiesterase 1 (TDP1): qHTS in cells in absence of CPT | Potency, µM (highest dose often 46.2 µM), for the others: at the top dose activity change, negative = growth inhibition, hits mostly inhibitors | AID 686978, 2013 | DT40 Tdp1-/- hTDP1 cells, no CPT, ATP luminescence, 48 h | 420,000 tested, 15% active; further: potency means the concentration at half of the fitted maximal effect; on the % scale 0 is the no-effect control and ±100 the full control effect; nearly all actives have a fitted effect of over 55% in size
#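 Growth of hTDP1-complemented DT40 Tdp1-knockout cells is measured by ATP luminescence after at least 48 hr compound exposure at 37 °C, with DMSO substituting for the 20 nM CPT used in the parallel screen.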
# DT40 TDP1 CPT – DT40-hTDP1 cell growth loss with CPT; chicken DT40 Tdp1-/-;hTDP1 cells + 20 nM CPT, ATP luminescence, 48 h; 420,000 tested, 12% active; AID 686979; Potency, µM (doses to about 46.2 µM), inactives show at the top dose activity change, negative = growth inhibition, usual class: inhibitors; further: potency means the concentration at half of the fitted maximal effect; on the % scale 0 is the no-effect control and ±100 the full control effect; nearly all actives have a fitted effect of over 55% in size
#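 Chicken DT40 Tdp1-/- cells stably complemented with human TDP1 were seeded at 400 cells/well in medium containing 20 nM camptothecin, exposed to pin-transferred compounds, and grown at 37 °C for at least 48 hr. Viability was read as ATP luminescence.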
# D3 antag – antagonists of human D3 dopamine receptor; 360,000 tested, 2.5% active; D3R cells, DiscoveRx beta-arrestin luminescence, antagonist mode; active compounds read low; AID 652054; P35462; max response, negative = inhibition, %; in the data active means max response below about -50%; inconclusive means no clear call, values can overlap the other calls; further: on the % scale 0 is the no-effect control and ±100 the full control effect
# Target sequence (P35462 whole entry, looked up): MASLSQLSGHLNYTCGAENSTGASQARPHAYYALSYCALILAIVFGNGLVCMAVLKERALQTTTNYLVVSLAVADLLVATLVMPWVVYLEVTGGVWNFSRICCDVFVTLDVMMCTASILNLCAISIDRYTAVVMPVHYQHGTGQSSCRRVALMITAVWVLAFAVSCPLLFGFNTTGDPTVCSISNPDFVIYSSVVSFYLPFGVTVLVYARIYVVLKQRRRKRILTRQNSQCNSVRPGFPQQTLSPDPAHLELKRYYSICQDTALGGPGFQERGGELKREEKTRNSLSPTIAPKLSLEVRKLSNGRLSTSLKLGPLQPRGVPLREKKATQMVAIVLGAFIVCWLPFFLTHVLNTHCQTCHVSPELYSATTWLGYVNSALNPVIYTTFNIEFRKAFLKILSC
#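 Cells plated overnight at 1500 cells/well, then exposed to library compounds with dopamine controls for 90 minutes at 37 degrees C. DiscoveRx reagent added for 30–60 minutes at room temperature; luminescence read, quantitative HTS format.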
# IL1B secr inh – inflammasome signaling inhibition, IL-1 beta readout; AID 743279; THP-1 LPS/ATP IL-1B secretion, AlphaLISA, 16 h; active compounds read low; 360,000 tested, 4.7% active; activity change, % at 57.5 µM; in the data active means activity change below about -50%; inconclusive means mostly about -30% to -49%; further: on the % scale 0 is the no-effect control and ±100 the full control effect
#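 THP-1 cells pretreated 1 hr with compounds (up to 57.5 uM final), then stimulated with LPS (250 ng/mL final) plus ATP (1.25 mM final); secreted IL-1B measured by AlphaLISA after 16 hr, decreased signal indicating inhibition.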
# ClpP mod – qHTS Assay for Activators of ClpP. AID 651965, 2013. Potency, µM (top dose mostly 57.5 µM), for the others: at the top dose activity change, negative = active. 340,000 tested, 1.9% active. purified B. subtilis ClpP, FRET peptide cleavage, 20 min; active means well fitted falling curve with a large enough effect; inconclusive means small, poorly fitted or top-dose-only effect; inactive means no such curve, though single readings can be large or run the other way; further: potency means the concentration at half of the fitted maximal effect; the source files actives as falling curves though it sought activators and does not explain the sign; nearly all actives have a fitted effect of over 65% in size
# Target sequence (P80244 whole entry, looked up): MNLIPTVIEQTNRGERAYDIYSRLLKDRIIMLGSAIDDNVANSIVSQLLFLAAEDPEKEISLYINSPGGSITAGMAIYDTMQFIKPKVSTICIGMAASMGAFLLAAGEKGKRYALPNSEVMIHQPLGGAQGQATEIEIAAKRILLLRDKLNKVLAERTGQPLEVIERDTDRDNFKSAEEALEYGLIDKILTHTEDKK
#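 FRET quenching reversal measured ClpP activation: 10 microg/mL B. subtilis ClpP at pH 8 with the FRET-FV decapeptide, read at 430 nm after 320 nm excitation. The 20-min minus 0-min signal was scaled between DMSO/no-enzyme wells and ADEP (5.8 microM final).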
# DRD3 agonist – D3 dopamine receptor (human) agonism; P35462; D3R DiscoveRx beta-arrestin cells, luminescence, 90 min; max activation, %; 410,000 tested, 0.58% active; AID 652048; in the data active means max activation above about 30%; further: 0% is about no effect
#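 Agonist mode: compounds and dopamine controls were applied to plated cells for 90 min at 37 degrees C after an overnight attachment at 1500 cells/well. Luminescent read-out followed 30 - 60 minutes at room temperature with DiscoveRx detection reagent.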
# The depositor's hits bear a star; ? = inconclusive; nt = no result shown. Shown are actives, neighbours in structure and some others; about 21% of the full set was active somewhere. Unless noted, the call rests on the fitted dose curve; in most records, active means well fitted inhibition curve with a large enough effect; inconclusive means small, poorly fitted or top-dose-only effect; inactive means flat fitted curve, though single readings scatter.
SMILES,DT40 TDP1 no CPT,DT40 TDP1 CPT,D3 antag,IL1B secr inh,ClpP mod,DRD3 agonist
COc1cc(/C=N\NC(=O)C(C)(C)O)ccc1OC/C=C/c1ccccc1,-24%,?,-27,-9,-22%,-9
COc1ccc(-c2cc(-c3ccccc3)c(C#N)c(S(C)(=O)=O)n2)cc1,?,?,18,-96*,19%,1
COc1cccc(-c2c(-c3cc(OC)cc(OC)c3)n(C)c3ccc(-c4cccc5[nH]ccc45)cc23)c1,-16%,?,11,-10,4%,15
Cc1cc(N/N=C/c2ccccc2Cl)nc(NCc2ccccc2)n1,4.1µM*,4.6µM*,?,-68*,-9%,1
COc1ccccc1NC(=O)Cn1c(=O)n(Cc2ccc3c(c2)OCO3)c(=O)c2oc3ccccc3c21,-3%,5%,nt,nt,-3%,-9
CN(C)CCNC(=O)c1ccc2c(c1)NC(=O)C(CS(=O)(=O)Cc1cccc(Br)c1)N2 (centres undefined),-6%,-22%,nt,nt,32µM*,-9
CCOc1ccc(NC(=O)COC(=O)c2ccc3c(c2)C(=O)N(CCc2ccccc2)C3=O)cc1,?,?,5,15,4%,16
CCN(CC)c1ccc(-c2nnc(SCC(=O)NCc3ccco3)n2CC)cc1,?,?,nt,nt,-4%,nt
Cc1ccc(-c2ccc(=O)n(CC(=O)NCCCN3CCCCC3C)n2)cc1 (centres undefined),-9%,-6%,0,-19,?,-13
CC(=O)/C(=N/Nc1ccccc1)Sc1nnc(CCc2ccccc2)n1-c1ccccc1,18µM*,12µM*,-26,-76*,nt,0
Nc1ncnc2c1ncn2[C@@H]1O[C@H](CNC(=O)[C@H]2CCC(=O)N2)[C@@H](O)[C@H]1O,-4%,-1%,0,-3,-3%,-7
CCn1c2ccccc2c2cc(Nc3cc(C)nc4ncnn34)ccc21,0.58µM*,0.92µM*,-22,115,0%,-5
O=c1c(-c2cccs2)nc2cnc(N3CCOCC3)nc2n1CCc1ccccc1,22%,2%,nt,nt,nt,nt
Cc1cc(Cl)ccc1NC(=S)NCC(C)C,29µM*,?,-13,-4,-2%,-3
COCC(=O)N(C)[C@H]1C[C@H]2c3cc(-c4ccccc4)ccc3CCN2C(=O)[C@H]1[C@H](C)O,-24%,12%,20,11,1%,4
CN(CC(=O)Nc1ccc(F)cc1)C(=O)COC(=O)Cc1c(F)cccc1Cl,6.5µM*,-12%,-10,-17,nt,-16
COc1ccc(-c2ccc3c(c2)S(=O)(=O)c2cccc(C(=O)NC4CCCC4)c2C3=O)cc1OC,-22%,-30%,51,7,1%,3
COC(=O)CCCn1cc(CN2CC(N3CCN(C)CC3)CS2(=O)=O)nn1 (centres undefined),-9%,-1%,-9,1,-4%,6
COc1cc2c(c(OC)c1OC)-c1ccc(OC)c(=O)cc1[C@@H](N(C)CC#CCO)CC2,0.18µM*,0.21µM*,0,48,nt,0
COc1cc(NC(=S)NCCc2ccc(S(N)(=O)=O)cc2)c(OC)cc1Cl,-10%,-19%,1,3,2%,1
Cc1ccc(NC(=O)COC(=O)c2ccc3c(c2)OCCO3)cc1,-19%,-26%,3,9,-3%,-11
CC(C)c1ccc(Nc2c(-c3ccc(N4CCOCC4)cc3)nc3ncccn23)cc1,-24%,-18%,nt,nt,-17%,4
COc1ccc(Nc2oc(COc3ccc(OC)cc3)nc2C#N)cc1,?,-16%,3,-14,-3%,-1
CCCCC[C@@H](C)N1C[C@H](COCc2ccccc2)Oc2cc(N3CCC[C@H]3COC)ccc2S1(=O)=O,6.5µM*,5.8µM*,-1,2,-20%,1
CCCC(C(=O)NC1CCCC1)N(Cc1ccc(OC)cc1)C(=O)c1snc(C(N)=O)c1N (centres undefined),?,-23%,14,-9,nt,3
SMILES,DT40 TDP1 no CPT,DT40 TDP1 CPT,D3 antag,IL1B secr inh,ClpP mod,DRD3 agonist
COc1ccc(-c2onc(C)c2-c2ccccc2)c(O)c1,18µM*,?,4,-1,-12%,2
COc1ccc(Cc2nc3ccc(C(=O)NCCCN4CCN(C)CC4)cc3o2)cc1,?,?,nt,nt,-14%,-19
CCOC(=O)c1ccc(Nc2nnc(C)c3ccccc23)cc1,16µM*,-12%,-4,-26,nt,-7
CC(=O)Nc1ccc(NC(=O)c2cc(C3CC3)nc3c2cnn3C(C)C)cc1,?,29µM*,-5,-9,nt,-12
Cc1ccc(S(=O)(=O)N2CCC(C(=O)OCC(=O)N3CCCC(C)C3)CC2)cc1C (centres undefined),-2%,16%,2,18,-3%,0
CCn1c(C(=O)N2CCC(C(=O)NCCCOC)CC2)cc2sccc21,-12%,-21%,nt,nt,-2%,-4
Cc1cc(S(=O)(=O)Nc2cc3c(cc2N2CCOCC2)n(C)c(=O)n3C)ccc1F,9.2µM*,23µM*,nt,nt,0%,6
O=C(Nc1csc([N+](=O)[O-])c1)Nc1c(Cl)cccc1Cl,16µM*,?,-15,-10,-4%,-4
O=C(O)c1cn(-c2ccccc2)nc1-c1cccnc1,-21%,3%,10,4,-1%,6
COC(=O)c1ccc(CN2CCC(n3nccc3NC(=O)C3CCCC3)CC2)cc1,?,?,10,-16,1%,-19
Cc1ccc(CN2CCC(c3cc(-c4ccc(Cl)cc4)n[nH]3)CC2)cc1,15µM*,16µM*,-91*,-97*,nt,-8
O=C(Nc1cccc(Cl)c1)c1ccc2nc(Cc3ccccc3)oc2c1,21µM*,21µM*,nt,nt,?,-18
CCCN(CC(=O)Nc1ccccc1C)C(=O)c1ccc(=O)n(Cc2ccccc2)n1,-8%,7%,12,-87*,0%,-6
COc1ccccc1NS(=O)(=O)c1cc(NC(=O)c2ccccc2F)ccc1N1CCOCC1,13µM*,16µM*,-3,1,nt,0
COc1cccc(C(=O)C2CCCN(CC3=Cc4cc(OC)ccc4OC3)C2)c1 (centres undefined),-24%,?,-21,-89*,nt,-14
